# Compound activity deposited in PubChem by several laboratories.
# Rv3671c inh = Rv3671c (M. tuberculosis) protease inhibition | AID 2606 | P9WHR9 | actives 0.048% (n = 320,000) | inhibition, % at 5.96 µM; in the data active = inhibition above about 38%;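 note: extracellular domain of Rv3671c used as enzyme; 0% = enzyme with DMSO and 100% = no enzyme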
# FadD28 binding = inhibitors of Mycobacterium tuberculosis FadD28 bisubstrate binding; FadD28 bisubstrate probe binding, fluorescence polarization; AID 588549; actives 0.22% (n = 360,000); inhibition, % at 12.5 µM; in the data active = inhibition above about 8.5%, passing the limit was not always enough; inconclusive = no clear call, values can overlap the other calls
# RecA intein inh = blocks M. tuberculosis RecA intein splicing | inhibition, % (concentration not given with the values) | P9WHJ3 | actives 0.75% (n = 290,000) | AID 2221 | cell-free RecA intein splicing, fluorescence; in the data active = inhibition above about 30%; inconclusive = no clear call, values can overlap the other calls;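 note: 0% = vehicle wells and 100% = reference inhibitor control wells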
# Mtb betalactam = beta-lactam sensitization of Mtb H37Rv; inhibition, % at 25 µM; M. tuberculosis H37Rv growth with meropenem, percent inhibition; actives 0.27% (n = 330,000); call rule not given here;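 note: growth measured after seven days incubation then overnight dye step; 0% = bacteria only wells and 100% = bacteria with antibiotic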
# UGM FP inh = Mtb UDP-galactopyranose mutase inhibition; purified UGM, fluorescence polarization probe displacement; inhibition, % at 10 µM; actives 0.06% (n = 320,000); in the data active = inhibition above about 10%, passing the limit was not always enough; inconclusive = no clear call, values can overlap the other calls
# Target sequence (P9WIQ1 whole entry, looked up): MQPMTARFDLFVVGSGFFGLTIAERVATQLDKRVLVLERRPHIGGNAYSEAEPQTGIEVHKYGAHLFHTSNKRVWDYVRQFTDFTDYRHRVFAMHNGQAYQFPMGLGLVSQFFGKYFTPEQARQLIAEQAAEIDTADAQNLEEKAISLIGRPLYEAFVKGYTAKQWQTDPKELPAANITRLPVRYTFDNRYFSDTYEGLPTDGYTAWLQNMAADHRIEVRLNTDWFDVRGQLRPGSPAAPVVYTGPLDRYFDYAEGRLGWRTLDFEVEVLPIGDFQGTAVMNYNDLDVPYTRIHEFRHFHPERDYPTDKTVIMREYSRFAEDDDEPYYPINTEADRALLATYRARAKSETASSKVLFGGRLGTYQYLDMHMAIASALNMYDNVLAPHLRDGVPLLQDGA
# Mtb hypoxia rep = inhibitors of hypoxia-regulated fluorescent reporter in Mycobacterium tuberculosis | actives 0.1% (n = 300,000) | M. tuberculosis hypoxia-regulated fluorescent reporter, fluorescence | AID 1159583 | fluorescence inhibition, % (test concentration not listed); in the data active = fluorescence inhibition mostly above about 23%, no sharp cut-off; inactive = mostly below about 17%
# The depositor's hits bear a star; ? = inconclusive; nt = no result given. Shown are actives, neighbours in structure and some others; about 0.92% of the full set was active somewhere.
SMILES,Rv3671c inh,FadD28 binding,RecA intein inh,Mtb betalactam,UGM FP inh,Mtb hypoxia rep
Cc1ccc(Cn2ccc(=O)c(OCc3c(Cl)cccc3Cl)c2C)cc1,1,-10,10,100,0,68*
CCOC(=O)c1c(NC(=O)CN2C(=O)c3ccccc3C2=O)sc(Cc2ccc3c(c2)OCO3)c1C,11,-1,-2,3,5,3
O=C(Nc1ccccc1)c1nc[nH]c1C(=O)NCCCCCCNC(=O)c1[nH]cnc1C(=O)Nc1ccccc1,-8,-5,nt,3,-1,8
CCN1C(=O)/C(=C2\C=Cc3ccccc3N2CC)SC1=S,-5,-3,2,32,3,37*
CC1=NNC(=O)C1Cc1ccc(F)cc1 (stereo not drawn),3,-1,97*,-2,-1,-1
COc1ccccc1/C=C1/C(=O)N(c2ccccc2)N=C1C,-138,1,58*,-1,-3,nt
CCOc1ccc(NC(=O)C2C(C(=O)O)C3(Cl)C(Cl)=C(Cl)C2(Cl)C3(Cl)Cl)cc1 (stereo not drawn),-1,21*,13,-10,2,-12
O=C(N/N=C/c1ccc([N+](=O)[O-])o1)c1ccccc1NS(=O)(=O)c1cccs1,5,3,40*,99,1,nt
COc1cc(C2C(C#N)=C(N)OC3=C2C(=O)CCC3)cc2c1OCO2 (stereo not drawn),1,0,0,0,1,10
O=C(CSc1nc(O)cc(=O)n1-c1ccccc1)Nc1nc2ccccc2s1,-98,13*,-3,-5,4,6
CN1/C(=C\C=C(C#N)C#N)C(C)(C)c2ccccc21,2,-2,-7,-3,72*,-7
O=c1c2ccccc2[nH]c(=S)n1CCN1CCc2ccccc2C1,0,-3,5,-4,1,1
COCC(=O)N[C@@H]1c2ccccc2CC[C@@H]1OCc1ccccc1,nt,-4,nt,nt,nt,2
COc1ccc(C2CC(=O)c3cnc(N)nc3C2)c(OC)c1 (stereo not drawn),nt,-1,0,nt,nt,2
Cc1[nH][nH]c(=O)c1C(c1ccc(-c2cccc(C(=O)O)c2)o1)c1c(C)[nH][nH]c1=O,-109,-1,nt,5,2,2
Cc1ccc(S(=O)(=O)NCCCCCC(=O)Nc2cccc(C)c2)cc1,-5,-4,1,13,0,10
COC(=O)C(Cc1c[nH]c2ccccc12)NC(=O)c1cncc(Br)c1 (stereo not drawn),12,0,5,-5,-1,3
CCCCCCn1ccc(=N)cc1,0,1,3,3,-4,nt
COc1cc(/C=N/NC(=O)CN(Cc2ccccc2)S(=O)(=O)c2ccc3c(c2)OCCO3)ccc1O,7,22*,3,5,-1,nt
C=CCn1ccc(=NC=C(C#N)C#N)c2ccccc21,2,-1,0,5,36*,nt
CC(C)c1ccc(NC(=O)C(=O)C2C(=O)Nc3ccccc32)cc1 (stereo not drawn),4,15*,-1,20,0,12
O=C(Oc1ccc(-c2nnco2)cc1)c1ccco1,1,1,47*,1,2,5
CCOC(=O)c1ccc(NC(=O)C2(c3ccc(OC)cc3)CCOCC2)cc1,1,-1,1,37,-1,5
CC(=O)Nc1cccc(OC(=O)COc2ccc(Br)cc2)c1,-5,-2,35*,3,-2,1
Cc1ccc(OCC(=O)NCCCNC(=O)c2ccncc2)cc1,5,0,nt,0,1,14
SMILES,Rv3671c inh,FadD28 binding,RecA intein inh,Mtb betalactam,UGM FP inh,Mtb hypoxia rep
CC=CC=CC(=O)Nc1cccc(C2=NOC3(C2)CC(C(N)=O)N(C(=O)c2cc([N+](=O)[O-])cc([N+](=O)[O-])c2)C3)c1 (stereo not drawn),nt,nt,nt,nt,nt,57*
Cc1ccc(C(=O)OCC(=O)Nc2ccccc2)cc1S(=O)(=O)N1CCCCC1,-14,1,nt,2,0,35*
COc1cc(OC)c(OC)cc1/C=C1\Oc2cc(OCC(=O)N3Cc4ccccc4C[C@H]3C(=O)O)ccc2C1=O,-12,12*,-2,-4,-7,nt
COc1ccc(NC(=O)CSc2nnc(-c3ccccn3)n2-c2ccccc2)cc1OC,-1,1,-2,-3,-1,-2
Cc1ccc(Sc2ccc(NC(=O)c3ccc(S(C)(=O)=O)cc3Cl)cc2)cc1,-1,-1,2,-2,1,0
CCc1nc2ccc(C(=O)Nc3ccc(NC(C)=O)cc3)cn2c1N(C)CCC(C)C,nt,-3,nt,nt,nt,nt
COc1cc(/C=C/c2ccc3cccc(O)c3n2)cc(OC)c1OC,-1,13*,3,96,1,-4
O=C(OCC#CCSc1nnc(-c2ccc(Br)cc2)o1)c1ccco1,-4,-4,1,100,3,35*
Cc1cccc(N2CC(C(=O)OCc3ccc([N+](=O)[O-])cc3)CC2=O)c1 (stereo not drawn),4,-2,-5,-2,-2,-2
c1ccc(CSc2nnc(-c3cccnc3)o2)cc1,1,0,-4,72,-1,40*
COC(=O)c1sc(-c2cccs2)cc1NC(=O)/C=C/C(=O)O,5,-5,42*,-8,2,nt
O=C1N/C(=C\c2ccc(N3CCOCC3)c(F)c2)C(=O)N1Cc1ccccc1,0,-1,-2,0,1,-8
O=C1C=CC(=O)c2c(O)c(CO)c(CO)c(O)c21,nt,18*,nt,nt,nt,nt
N#C/C(=C\c1ccccc1[N+](=O)[O-])C(=O)NCc1ccccc1,4,-4,12,0,-6,5
CCOc1ccc(NS(=O)(=O)c2ccc(N)cc2)cc1,2,-1,0,1,-2,12
O=C(/C=C/c1ccccc1)CC(=O)c1ccccc1,nt,nt,nt,nt,nt,4
COc1ccc(NC(=O)CN(C)C(=O)c2ccccc2CCc2ccccc2)cc1,9,-1,-3,-14,1,2
Cc1ccc2nc(N/N=C\c3ccc([N+](=O)[O-])o3)nc(-c3ccccc3)c2c1,5,0,42*,100,-3,nt
CCOc1ccccc1C=C1CCc2ccccc2C1=O,nt,0,nt,nt,nt,nt
Cc1ccc(NC(=O)c2cc(S(=O)(=O)N(C)C)ccc2N2CCCC2)cc1S(=O)(=O)N(C)C,8,-2,2,-3,1,-5
CC1CCC(=O)N(CCC(Oc2ccccc2)c2ccccc2)CC1 (stereo not drawn),nt,nt,nt,nt,nt,13
COc1ccc(/C=C(\NC(=O)c2ccc(OC)cc2)C(=O)N2CCCCC2)cc1,nt,-2,2,0,0,0
O=S(=O)(CCSc1ccccn1)c1nc2ccccc2s1,-7,-1,40*,93,4,-9
O=C(Nc1ccccc1Oc1ccccc1)c1ccc(Br)o1,-1,-1,15,35,2,nt
COc1cc(/C=C2\SC(=O)N(Cc3ccc(F)cc3)C2=O)cc([N+](=O)[O-])c1O,nt,6,nt,nt,nt,8
CCOC(=O)c1ccccc1Nc1cn(C(C)=O)c2ccccc12,6,-5,5,69,3,nt
